In the library only some 1.4% were active in any assay of this set; here they are far more common.
A3A deaminase: inhibitors of human APOBEC3A DNA deaminase; P31941; recombinant A3A, FAM/TAMRA ssDNA deamination fluorescence; inhibition, % at 20 µM; hit rate 0.41% among 330,000;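 active = at least 40% inhibition at 20 µM here, with at most 30% in a related deaminase screen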
Target sequence (P31941 whole entry, looked up): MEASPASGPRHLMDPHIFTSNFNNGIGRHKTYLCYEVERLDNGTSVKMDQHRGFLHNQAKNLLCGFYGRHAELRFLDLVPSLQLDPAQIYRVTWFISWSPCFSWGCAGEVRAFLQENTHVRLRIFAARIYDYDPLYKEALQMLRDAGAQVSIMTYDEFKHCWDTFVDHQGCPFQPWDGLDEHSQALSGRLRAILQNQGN
APOBEC3G inh: APOBEC3G (human) deaminase inhibition | inhibition, % at 20 µM | Q9HC16 | AID 493012 | recombinant A3G, ssDNA deamination FAM/TAMRA fluorescence | hit rate 0.28% among 330,000;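 active = inhibition of at least 40% at 20 µM, with no more than 30% in the related APOBEC3A deaminase screen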
Target sequence (Q9HC16 whole entry, looked up): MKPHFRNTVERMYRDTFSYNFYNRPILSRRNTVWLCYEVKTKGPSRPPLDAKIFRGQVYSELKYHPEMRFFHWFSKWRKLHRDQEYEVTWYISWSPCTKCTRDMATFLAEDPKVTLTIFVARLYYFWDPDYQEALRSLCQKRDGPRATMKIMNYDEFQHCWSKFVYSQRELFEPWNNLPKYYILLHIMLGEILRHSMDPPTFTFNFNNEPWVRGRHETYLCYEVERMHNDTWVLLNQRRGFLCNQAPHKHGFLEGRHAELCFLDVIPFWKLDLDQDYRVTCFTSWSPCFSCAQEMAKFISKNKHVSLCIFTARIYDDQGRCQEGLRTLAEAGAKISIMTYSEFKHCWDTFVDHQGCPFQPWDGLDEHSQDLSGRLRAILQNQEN
GRK2 aptamer HTS: inhibitors of human GRK2 displacing RNA aptamer. bead flow cytometry, FAM-aptamer displacement from GRK2. inhibition of aptamer binding, % at 10 µM. hit rate 0.59% among 330,000. AID 488847;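 active = inhibition of aptamer binding above 40%, roughly 3 SD of noise, on plates passing a quality check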;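 also: median bead fluorescence of bound FAM aptamer so fluorescent compounds give negative values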
VLA-4 inh: inhibition in a human VLA-4 binding assay; P13612; hit rate 0.2% among 330,000; inhibition, % (about 7 µM as worked out from the volumes in the protocol); VLA-4 expressing cells, ligand binding flow cytometry; in the data active = inhibition above about 50%
GRK2 inh confirm: confirmation of human GRK2 inhibitors displacing RNA aptamer; shares compounds with GRK2 aptamer HTS; bead-bound GRK2, FAM-aptamer displacement, flow cytometry; aptamer displacement, % at 10 µM; hit rate 4% among 2,000;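 active = aptamer displacement above 40%, near three times the noise of non-fluorescent compounds, on plates passing quality checks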;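 also: negative values mostly reflect intrinsic compound fluorescence rather than true enhancement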
FAM quench CP1: quenches fluorescent RNA aptamer, GRK2 hit artifact | shares compounds with GRK2 aptamer HTS | Carboxyfluorescein RNA aptamer on beads, flow cytometry quenching; stronger effect = lower value | AID 504580 | 2,000 tested, under 10 active | fluorescence response (% of DMSO), % at 10 µM;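 active = compounds that quench the bead-bound fluorescent RNA probe, cutting fluorescence to under half of the solvent control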;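 also: counterscreen run without GRK2 so only probe quenching by compound is measured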
GRK2 CP2: confirmation of human GRK2 inhibitors binding RNA aptamer site. shares compounds with GRK2 aptamer HTS. bead-bound GRK2, FAM-aptamer displacement, flow cytometry. inhibition of aptamer binding, % at 10 µM. 360 tested, under 10 active;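 active = inhibition of aptamer binding above 40%, about triple the noise seen with nonglowing compounds, on plates passing quality control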;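 also: negative values mostly come from compounds that fluoresce themselves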
FAM quench CP2: counter-screen for GRK2 binding hits: quenchers of fluorescent RNA aptamer. 360 tested, under 10 active. fluorescence response vs DMSO, % at 10 µM. AID 588494. carboxyfluorescein RNA aptamer beads, flow cytometry quenching; stronger effect = lower value. shares compounds with GRK2 aptamer HTS;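 active = response vs DMSO under 50%, meaning signal dropped by over half, treated as fluorescence quencher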;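 also: labelled aptamer on streptavidin beads without GRK2 as a quench counter-screen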
Each line names hits and unclear results; the compound was inactive in the other large screens (follow-up assays come after a bar, where shown).

COc1cc(/C=C(/C#N)C(=O)Nc2ccccc2)ccc1OCc1ccc(C(=O)O)cc1	none
CN(C)/C=C/C=C1C(=O)CCCC1=O	GRK2 aptamer HTS 42 | GRK2 inh confirm inactive | FAM quench CP1 inactive
CCNc1nc(OC)nc(N2CCC(Cc3ccccc3)CC2)n1	GRK2 aptamer HTS 100 | GRK2 CP2 inactive | FAM quench CP2 inactive
c1ccc(CN(CC2=NCCN2)c2ccccc2)cc1	none | GRK2 inh confirm inactive | FAM quench CP1 inactive
S=c1nc(-c2cccc(Cl)c2)[nH][nH]1	none (no result: A3A deaminase, APOBEC3G inh)
Cc1ccc(-c2onc3ccc(C=O)cc23)cc1	GRK2 aptamer HTS 45 | GRK2 inh confirm inactive | FAM quench CP1 inactive
Cc1ccc(/C=C/C(=O)NCCc2c[nH]c3ccccc23)o1	GRK2 aptamer HTS 94 | GRK2 inh confirm inactive | FAM quench CP1 inactive
Cc1nc2ccccc2n1CC(O)COCC1CC=CCC1 (stereo not drawn)	none
COC(=O)CN1C(=O)C2(OCCCO2)c2cc(Br)ccc21	GRK2 aptamer HTS 99 | GRK2 inh confirm inactive | FAM quench CP1 inactive
Cn1c(SCC(=O)Nc2ccc3[nH]c(=O)[nH]c3c2)nnc1-c1ccccc1	none
Cc1c(C(=O)Nc2cccc(C(F)(F)F)c2)oc2ccc(S(=O)(=O)N3CCOCC3)cc12	none
CC(C)CC(=O)NC(=S)NCCc1ccccc1	none
Cc1cccc(NC(=O)COC(=O)c2ccc(S(=O)(=O)N3CCCCCC3)cc2)c1	none (no result: GRK2 aptamer HTS, VLA-4 inh) | GRK2 inh confirm inactive | FAM quench CP1 inactive
COc1ccc(C[C@H]2CN3C(=NC[C@@H]3Cc3ccc(O)cc3)N2C[C@H](C)NC(=O)c2ccc(C)c(Br)c2)cc1	none
CC1CCN(CCOCCOc2ccccc2Br)CC1	GRK2 aptamer HTS 95 | GRK2 inh confirm inactive | FAM quench CP1 inactive
Cc1ccccc1NC(=O)CC(=O)Nc1ccccc1C	none
Cc1ccc(/C=C2/C(=N)N3N=C(CC(=O)N4CCCC4)SC3=NC2=O)cc1	GRK2 aptamer HTS 44 (no result: A3A deaminase, APOBEC3G inh) | GRK2 inh confirm inactive | FAM quench CP1 inactive
O=C(O)Cn1nnc(-c2cccs2)n1	GRK2 aptamer HTS 89 | GRK2 inh confirm inactive | FAM quench CP1 inactive
Cc1ccc(/C=C/C(=O)c2ccc(C)cc2)cc1	none
COCCN(Cc1ccccc1)C(=O)c1cccc(S(=O)(=O)N(C)c2c(C)n(C)n(-c3ccccc3)c2=O)c1	none
COc1ccc(CC(=O)NNC(=O)c2cnccn2)cc1	none
c1ccc2c(c1)CSc1ccccc1N2	GRK2 aptamer HTS 97 | GRK2 inh confirm inactive | FAM quench CP1 inactive
O=[N+]([O-])c1ccc(-c2c(-c3ccccc3)ncc3ccc(F)cc23)cc1	GRK2 aptamer HTS 100.0 | GRK2 inh confirm inactive | FAM quench CP1 inactive
CCCOC(=O)CCCN1C(=O)/C(=C2\SC(=S)N(CCCC(=O)OCCC)C2=O)SC1=S	GRK2 aptamer HTS 60.0 | GRK2 inh confirm inactive | FAM quench CP1 inactive
Cc1ccc(OCCSc2cc(C)nc(N)n2)cc1	GRK2 aptamer HTS 84 | GRK2 inh confirm inactive | FAM quench CP1 inactive
COC(=O)[C@H](Cc1ccccc1)NC(=O)N1CCN(c2ccc(F)cc2)CC1	none | GRK2 inh confirm inactive | FAM quench CP1 inactive
Cc1cc(=O)oc2cc(OCC(=O)Nc3nccs3)ccc12	GRK2 aptamer HTS 57 | GRK2 inh confirm inactive | FAM quench CP1 inactive
O=C(NCc1ccccc1F)C1CCCN(S(=O)(=O)N2CCOCC2)C1 (stereo not drawn)	none | GRK2 inh confirm inactive | FAM quench CP1 inactive
O=C(N/C(=C/c1cccs1)C(=O)N1CCOCC1)c1ccco1	none
O=C(CNS(=O)(=O)c1ccc(Cl)c(C(F)(F)F)c1)NC1CCCCCC1	GRK2 aptamer HTS 43.0 | GRK2 CP2 inactive | FAM quench CP2 inactive
COc1cccc(-c2csc(N3CCN(CC(=O)NNC(=O)c4ccco4)CC3)n2)c1	none
CN(C(=O)CCN1C(=O)/C(=C/c2ccccc2)SC1=S)C1CCS(=O)(=O)C1 (stereo not drawn)	GRK2 aptamer HTS 72.0 | GRK2 inh confirm inactive | FAM quench CP1 inactive
O=[N+]([O-])c1ccccc1/C=N/Nc1nc(N2CCCC2)nc(N2CCCC2)n1	GRK2 aptamer HTS 59 | GRK2 inh confirm inactive | FAM quench CP1 inactive
On1cnnc1-c1ccccc1	none
CCC(C)Oc1nc2ccccc2nc1NS(=O)(=O)c1ccccc1 (stereo not drawn)	GRK2 aptamer HTS 82 | GRK2 inh confirm inactive | FAM quench CP1 inactive
O=S(=O)(Nc1nc2cc3c(cc2nc1Cl)OCCO3)c1ccccc1	GRK2 aptamer HTS 48 | GRK2 inh confirm inactive | FAM quench CP1 inactive
O=C(NC(NC1CCS(=O)(=O)C1)C(Cl)(Cl)Cl)c1cccc(Cl)c1 (stereo not drawn)	GRK2 aptamer HTS 51 | GRK2 inh confirm inactive | FAM quench CP1 inactive
Cc1ccnn1CCC(=O)N1CCCC(CCC(=O)NCc2ccccc2F)C1 (stereo not drawn)	none | GRK2 inh confirm inactive | FAM quench CP1 inactive
CN(CC(=O)Nc1ccc(N2CCOCC2)cc1)CC(=O)Nc1ccccc1C#N	none | GRK2 inh confirm inactive | FAM quench CP1 inactive
Cc1cc(C)c2c(N)c(C(=O)C(C)(C)C)sc2n1	none
CCCC(=O)Nc1ccc(C(=O)NCc2ccccn2)cc1	none
CC(c1ccco1)N(C(=O)C12CC3CC(CC(C)(C3)C1)C2)c1ccccn1 (stereo not drawn)	GRK2 aptamer HTS 55 | GRK2 inh confirm inactive | FAM quench CP1 inactive
COc1ccccc1NS(=O)(=O)c1cccc(C(=O)OCC(=O)NC2CC2)c1	GRK2 aptamer HTS 59.0 | GRK2 inh confirm inactive | FAM quench CP1 inactive
Cc1ccc(-c2nnc(SCC(=O)Nc3cccnc3Cl)n2N)cc1	none
O=C(COc1ccc(C2SCCS2)cc1)NNC(=O)C(Cl)Cl	GRK2 aptamer HTS 46.0 | GRK2 inh confirm inactive | FAM quench CP1 inactive
COC(=O)c1ccc(NC(=O)CCS(=O)(=O)c2ccc(C)cc2)cc1	none
COc1cccc(C2c3[nH]c4ccccc4c3C[C@H]3C(=O)N(C4CCN(Cc5ccccc5)CC4)CC(=O)N23)c1 (stereo partly drawn)	none | GRK2 inh confirm inactive | FAM quench CP1 inactive
O=C(CSc1nc2ccccc2[nH]1)Nc1nc(-c2cccc(Br)c2)cs1	GRK2 aptamer HTS 75 | GRK2 CP2 inactive | FAM quench CP2 inactive
Cc1cc(C)cc(NC(=S)N2CCN(S(=O)(=O)c3ccccc3)CC2)c1	none
O=C(CNS(=O)(=O)c1cccc(C(F)(F)F)c1)NC1CCCCCC1	none
Cc1nnc(NC(=O)COc2ccc3c(C)cc(=O)oc3c2)s1	none
N/C(=N\OC(=O)c1cc(Cl)ccc1Cl)c1ccccn1	GRK2 aptamer HTS 100 | GRK2 inh confirm inactive | FAM quench CP1 inactive
COc1ccc(-c2cn3c(C)c(C(=O)N4CCCc5ccccc54)sc3n2)cc1	GRK2 aptamer HTS 81 | GRK2 inh confirm inactive | FAM quench CP1 inactive
CCN(CC)C(=O)c1ccccc1NS(=O)(=O)c1ccc(OC)c(C(=O)N2CCOCC2)c1	GRK2 aptamer HTS 61 | GRK2 inh confirm inactive | FAM quench CP1 inactive
